Data taken from PubChem BioAssay (NCATS).
Inconclusive results are not listed. Active and inactive are the calls of the source. Calls follow the shape of the dose curve; as a rule, active = well fitted inhibition curve with a large enough effect; inconclusive = small, poorly fitted or top-dose-only effect; inactive = flat fitted curve, though single readings scatter.

What was measured:
Assay in all cases: qHTS profiling for inhibitors of Plasmodium falciparum proliferation (AID 504749); also: nearly all actives have a fitted effect of over 60% in size
Details in all cases: P. falciparum in erythrocytes, SYBR Green DNA, 72 h; series mostly up to 28.7 µM
CP305 = system: CP305
Outline: (§1)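 Quantitative HTS: compounds pinned into medium, infected erythrocytes added (0.3% parasitemia, 2.5% hematocrit), 72 h culture at 37 C under 5% CO2. Saponin/Triton lysis with SYBR Green I, overnight RT, then fluorescence read.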

CP315 = system: CP315
Outline: as §1

CP329 = system: CP329
Outline: as §1

DFO2036 = system: DFO2036
Outline: as §1

DIV14 = system: DIV14
Outline: as §1

CP286 = system: CP286
Outline: as §1

CP335 = system: CP335
Outline: as §1

CP297 = system: CP297
Outline: as §1

CP291 = system: CP291
Outline: as §1

CP325 = system: CP325
Outline: as §1

Measured: Potency
Potency is read from the fitted curve at half-maximal effect.

CN1CCC[C@@H]1Cc1c[nH]c2ccc(CCS(=O)(=O)c3ccccc3)cc12
inactive: CP305 | CP315 | CP329 | DFO2036
active: DIV14 9.53 µM

CN(C)CCCN1c2ccccc2Sc2ccc(Cl)cc21
active: CP286 12.6 µM | CP335 13.5 µM | DIV14 3.01 µM
inactive: CP315 | DFO2036

CNCCC(Oc1ccc(C(F)(F)F)cc1)c1ccccc1 (centres undefined)
inactive: CP297 | CP315 | CP329 | DFO2036
active: CP286 10 µM | DIV14 3.01 µM

Nc1ncnc2c1ncn2[C@@H]1O[C@H](CO)[C@@H](O)[C@H]1O
not listed: CP297
inactive: all other assays above

CSc1ccc2c(c1)C(N1CCN(C)CC1)Cc1ccccc1S2 (centres undefined)
active: DIV14 10.7 µM
inactive: CP315

CCOc1nc2cccc(C(=O)O)c2n1Cc1ccc(-c2ccccc2-c2nn[nH]n2)cc1
not listed: DIV14 | CP291
inactive: all other assays above

CCCCN1CCCC[C@H]1C(=O)Nc1c(C)cccc1C
not listed: CP335 | CP291
inactive: all other assays above

CN(C)CCN(Cc1ccccc1)c1ccccn1
inactive: CP297 | CP315 | CP329 | DFO2036

CN1CCCCC1CCN1c2ccccc2Sc2ccc(S(C)=O)cc21 (centres undefined)
inactive: CP297 | CP315 | CP325 | CP329 | DFO2036
active: DIV14 7.57 µM

OCc1cc(C(O)CNCCCCCCOCCCCc2ccccc2)ccc1O (centres undefined)
not listed: DIV14 | CP286 | CP335
inactive: all other assays above

CC(C(O)c1ccc(O)cc1)N1CCC(Cc2ccccc2)CC1 (centres undefined)
active: CP291 16.9 µM | CP305 15.1 µM | CP325 15.1 µM | CP335 10.7 µM | DIV14 13.5 µM

Cc1ccc2nc(N)[nH]c(=O)c2c1Sc1ccncc1
active: CP286 2.82 µM | DFO2036 10 µM
inactive: CP297 | CP315

[Cl][In]([Cl])[Cl]
inactive: CP315 | CP329

OCCN1CCN(CCCN2c3ccccc3Sc3ccc(Cl)cc32)CC1
active: CP286 3.16 µM | CP335 2.56 µM | DIV14 5.73 µM

Oc1ccc(C(O)CNCCCCCCNCC(O)c2ccc(O)c(O)c2)cc1O (centres undefined)
active: CP286 7.08 µM | CP335 9.53 µM | DIV14 10.7 µM
inactive: DFO2036

COCCOC(=O)C1=C(C)NC(C)=C(C(=O)OC/C=C/c2ccccc2)C1c1cccc([N+](=O)[O-])c1 (centres undefined)
active: CP335 9.53 µM | DIV14 13.5 µM

CC(CN1c2ccccc2Sc2ccccc21)N(C)C (centres undefined)
not listed: CP305 | CP297
inactive: all other assays above

CN1CCN(C2Cc3ccccc3Sc3ccc(Cl)cc32)CC1 (centres undefined)
inactive: CP291 | CP305 | CP315 | CP325 | CP329 | DFO2036

O=C(O)c1ccccc1O
not listed: CP297
inactive: all other assays above

CCOC(CN1CCN(CC(C)C(=O)c2ccccc2)CC1)c1ccccc1 (centres undefined)
not listed: DIV14 | CP335 | CP297
inactive: all other assays above

CNC(=O)Oc1ccc2c(c1)[C@]1(C)CCN(C)[C@@H]1N2C
inactive: CP315
active: CP286 7.08 µM | CP335 7.57 µM | DFO2036 2.24 µM
